Screens from PubChem BioAssay.
GDH-TPI counter: inhibits GDH-TPI coupling enzymes, artifact for Mtb FBA screen | AID 588335 | GDH-TPI coupled enzyme counterscreen, NADH absorbance | inhibition, % at 4.8 µM | 360,000 compounds, 1.2% hits; in the data active = inhibition above about 30%;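 note: 0% = DMSO wells and 100% = wells lacking the enzyme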
Mtb FBA inh: Mtb fructose-bisphosphate aldolase inhibition; P9WQA3; purified M. tuberculosis FBA, fluorescence read-out; inhibition, % at 1 µM; 360,000 compounds, 2.3% hits; in the data active = inhibition above about 27%;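 note: 0% = vehicle and 100% = reference inhibitor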
Target sequence (P9WQA3 whole entry, looked up): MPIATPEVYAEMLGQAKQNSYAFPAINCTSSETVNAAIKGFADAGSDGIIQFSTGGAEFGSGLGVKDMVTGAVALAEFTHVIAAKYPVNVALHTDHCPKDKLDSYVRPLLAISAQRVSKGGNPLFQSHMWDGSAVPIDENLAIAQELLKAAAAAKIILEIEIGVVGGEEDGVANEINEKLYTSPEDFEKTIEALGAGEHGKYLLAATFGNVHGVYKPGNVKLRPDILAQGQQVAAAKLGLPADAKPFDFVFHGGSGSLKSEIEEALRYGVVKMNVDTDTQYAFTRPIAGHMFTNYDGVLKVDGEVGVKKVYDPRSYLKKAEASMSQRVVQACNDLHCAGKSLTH
RecA intein inh: blocks M. tuberculosis RecA intein splicing. P9WHJ3. cell-free RecA intein splicing, fluorescence. inhibition, % (concentration not given with the values). 290,000 compounds, 0.75% hits; in the data active = inhibition above about 30%;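 note: 0% = vehicle wells and 100% = reference inhibitor control wells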
BJeLR lethal: kills HRASV12-expressing BJeLR cells; BJeLR (HRASV12) viability, CellTiter-Glo ATP luminescence, 48 h; inhibition, % (no concentration beside the values); 300,000 compounds, 0.17% hits; in the data active = inhibition above about 50%
PrPC surface inh: reduces human prion protein on the cell surface | P04156 | cell surface PrPC, TR-FRET read-out | inhibition, % at 13.8 µM | 370,000 compounds, 0.43% hits; in the data active = inhibition above about 24%; note: 0% = median of the test wells and 100% = reference compound wells
Active calls of the source: *; i = inactive; · = no result shown; + = active, no number. Only some compounds are listed: those with a hit (about 4.2% of all), similar ones and a draw of the others.

SMILES | GDH-TPI counter | Mtb FBA inh | RecA intein inh | BJeLR lethal | PrPC surface inh
C=CCCC(=O)N[C@H]1CC[C@@]23CCCN2C(=O)CCC[C@H]3[C@H]1CCC | · | · | · | · | 6
CCOc1ccc(C(NC(C)=O)c2ccc(OC)c(OC)c2)cc1 (stereo not given) | -1 | -4 | -1 | -12 | 0
Cc1cccc(CCNC(=O)CSc2nc3c([nH]2)c(=O)n(C)c(=O)n3C)c1 | · | · | · | · | -1
CCCCCCCCN1C(=O)[C@@H](CC(=O)NCc2cccs2)C[C@@]2(C(=O)OC)C1=C[C@H](C(C)C)O[C@@H]2C1CC1 | · | · | · | · | 3
CCOc1cc(C(=S)N2CCOCC2)ccc1OC(=O)/C=C/c1ccc(OC)c(OC)c1 | 37* | 1 | 1 | -14 | -1
CCCCN(CC)CCNC(=O)CCC(=O)Nc1ccc2nc(N3CCN(C)CC3)cc(C)c2c1 | 3 | 138* | -35 | 6 | 9
Cc1c(OC(C)C(=O)NC2CC(C)(C)NC(C)(C)C2)ccc2c3c(c(=O)oc12)CCC3 (stereo not given) | 8 | 20 | 2 | -5 | -10
CCCCCC(=O)NC1CCCCN(Cc2ccccc2C)C1=O (stereo not given) | · | · | · | · | 9
Cc1ccccc1-n1c(O)c(C=Nc2ccc(N(C)C)cc2)c(=O)[nH]c1=O | 43* | -9 | -2 | -3 | -8
COc1ccc(-c2oc3ccc(-c4ccc(OC)nc4)cc3c2-c2ccc(OC)cc2)cc1 | -6 | 0 | 0 | 7 | -2
O=C(NNC(=O)c1ccncc1)Nc1ccccc1 | 3 | -2 | · | -6 | 0
O=C(CSc1nc(-c2ccco2)cc(C(F)(F)F)n1)Nc1ccc2c(c1)OCO2 | 16 | -2 | 0 | 2 | 7
Cc1[nH]n2c(=O)c3c(nc2c1-c1ccc(Cl)cc1)CCC3 | 11 | 6 | -1 | 3 | ·
Nc1ccc2[nH]ncc2c1 | 2 | 26 | 61* | -1 | -21
CCOC(=O)C1=C[C@@H](C(C)(C)C)N(S(=O)(=O)c2ccc([N+](=O)[O-])cc2)[C@H]1c1ccccc1Cl | · | · | · | · | 3
CCCc1cc(C(=O)Cc2ccc(F)cc2)c(O)cc1O | 32* | -2 | 11 | 9 | 6
COc1ccc(N2C3=C(C(=O)CC(C)(C)C3)C(c3cnn(C)c3)C3=C2CC(C)(C)CC3=O)cc1 | 3 | 112* | -401 | 4 | 3
Cc1onc(-c2c(F)cccc2Cl)c1-c1ncc(-c2ccc(Cl)cc2)o1 | · | · | · | · | -8
CCOC(=O)/C(C#N)=C1/C=CN(C)C=N1 | 50* | -3 | -2 | -4 | -6
COC(=O)C12C=C3CC(c4ccc(C(F)(F)F)cc4)=C3C(=O)N1Cc1[nH]c3ccccc3c1C2 (stereo not given) | · | · | · | · | 5
C=CCN1C(=O)[C@@H](CC(=O)NCCCCc2ccccc2)[C@]2(C(=O)OC)CCCCC=C12 | · | · | · | · | -4
CC1Cc2ccccc2N1C(=O)c1cc2c(=O)n3ccccc3nc2n1C (stereo not given) | 8 | 4 | -6 | 5 | 1
C[C@H](O)[C@@H]1C(=O)N2CCc3c([nH]c4c(-c5ccc6c(c5)OCO6)cccc34)[C@@H]2C[C@@H]1N(C)C(=O)OCc1ccccc1 | · | · | · | · | -3
Cc1cc(/C=C(\C#N)C(=O)O)c(C)n1CC(C)C | 35* | 2 | · | 4 | -10
CCn1cc(C2C3=C(CC(C)(C)CC3=O)N(c3ccc(C)cc3)C3=C2C(=O)CC(C)(C)C3)c(C)n1 | -1 | 1 | · | · | 7
SMILES | GDH-TPI counter | Mtb FBA inh | RecA intein inh | BJeLR lethal | PrPC surface inh
COc1ccc(-c2nc(-c3ccc4c(c3)OCO4)[nH]c2-c2ccc(OC)cc2)cc1 | 16 | 136* | 14 | -5 | 22
Cn1c(C(=O)O)cc2c(=O)n3ccccc3nc21 | 13 | + | -416 | -12 | -12
Cn1nc(C(=O)N2CCN(S(=O)(=O)c3ccccc3)CC2)c2ccccc2c1=O | -1 | 107* | -2 | -1 | 3
CCCCCCCCN1C(=O)[C@@H](CC(=O)NCc2cccc3ccccc23)C[C@@]2(C(=O)OC)C1=C[C@H](COCc1ccccc1)O[C@@H]2C | · | · | · | · | 1
c1ccc(C2Nc3ccccc3-c3nc4ccccc4n32)nc1 (stereo not given) | 5 | 119* | -12 | 5 | 6
C=CCN1C(=O)[C@@H](CC(=O)N2CCOCC2)[C@]2(C(=O)OC)CCCCC=C12 | · | · | · | · | 6
O=C(CCCN1C(=O)/C(=C/c2cccs2)SC1=S)NNC(=O)c1cccnc1 | 33* | 3 | -3 | 16 | -4
CC(=O)Oc1ccc2c(=O)c(-c3ccccc3)coc2c1 | 0 | 15 | 5 | 3 | 8
Cc1cc([N+](=O)[O-])nn1Cc1ccc(C(=O)N/N=C/c2ccc(N(C)C)cc2)cc1 | 40* | -6 | 4 | -4 | 1
C=CCNc1sc(C(=O)C2CC2)c(N)c1C#N | 40* | -2 | · | · | -5
Cc1ccc(-n2c(C)cn(C(=O)c3ccccc3)c2=S)cc1 | 17 | 2 | 5 | 1 | -9
Fc1ccccc1-c1n[nH]c(=S)n1N=Cc1ccc(OCc2ccccc2)cc1 | · | · | · | · | 5
CC(/C=N/NC(=O)c1nnn(-c2nonc2N)c1CN1CCCCC1)=C\c1ccccc1 | 34* | -2 | 0 | 2 | -5
N=c1c(C(=O)NCC2CCCO2)cc2c(=O)n3ccccc3nc2n1Cc1ccc(F)cc1 (stereo not given) | 0 | + | i | 8 | -15
Cn1c(=O)c2cc(NC(=O)OCCF)ccc2n1Cc1cccc(C(F)(F)F)c1 | 5 | 183* | · | · | 9
Cc1c(C(=O)N2CCOCC2)sc(NC(=O)c2ccc3c(c2)OCO3)c1C#N | 45* | -2 | -5 | -5 | -4
O=C1N=C(N2CCN(c3ccccc3)CC2)S/C1=C/c1ccco1 | 34* | -1 | 4 | 1 | -3
CC1C[N+](=C2C=C(N3CCOCC3)CC(C)(C)C2)CC(C)O1 (stereo not given) | 61* | 5 | 1 | 6 | -1
COc1cc(C)c(/C=C/C(C)=C/C=C/C(C)=C/C(=O)O)c(C)c1C | 61* | -1 | 4 | 6 | 1
C=CCN1C(=O)C(CC(=O)O)SC1=Nc1ccc(N=Nc2ccccc2)cc1 (stereo not given) | 63* | -1 | 5 | -1 | -15
Cc1cccc(C(C)Nc2ccc([N+](=O)[O-])cn2)c1 (stereo not given) | 31* | -7 | 5 | -12 | -13
CSc1nncc(-c2ccc(F)c(F)c2)n1 | -2 | -4 | 0 | -16 | -7
OCCCc1nc2n(n1)C(c1ccccc1Cl)C=C(c1cccs1)N2 (stereo not given) | 13 | 55* | · | 21 | ·
CCC(C)(C)n1nnnc1C(c1cc2cc3c(cc2[nH]c1=O)OCO3)N1CCCCC1 (stereo not given) | 10 | 22 | · | 5 | ·
COc1ccc2c(C)c(C(=O)NCC(C)O)oc2c1OC (stereo not given) | 3 | 138* | -5 | 13 | 6
SMILES | GDH-TPI counter | Mtb FBA inh | RecA intein inh | BJeLR lethal | PrPC surface inh
Cc1cccc(N2CCN(C(=O)C3COc4ccccc4O3)CC2)c1C (stereo not given) | 0 | -2 | 0 | 3 | -2
CC(C)C[C@H]1COc2cc(Br)ccc2S(=O)(=O)N1Cc1cccc(Cl)c1 | · | · | · | · | 1
CCCCC(=O)Nc1ccc2oc(-c3ccncc3)nc2c1 | 13 | 14 | -2 | 2 | 0
COc1ccc(CC(N)c2csc(NC(=O)Nc3ccccc3Oc3ccccc3)n2)cc1 (stereo not given) | 6 | 1 | · | · | 19
COc1cccc(/C=C2\Oc3cc(OCC(=O)N4CCCCC4)ccc3C2=O)c1OC | 39* | -1 | -4 | 8 | -1
O=C(O)COc1ccccc1/C=C1\SC(=S)N(NC(=O)c2ccccc2O)C1=O | 33* | -3 | -4 | 4 | -7
